M18AAP inhibitor: PfM18AAP enzyme inhibition | inhibition, % at 7.35 µM | AID 1822 | 1.2% of 290,000 active | recombinant PfM18AAP, H-Glu-NHMec fluorogenic cleavage;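 active means inhibition above the campaign mean inhibition over all tested compounds plus 3 SD, cut at about 28% in these data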
PfG6PD inh: PfG6PD (Plasmodium falciparum) enzyme inhibition; PfGluPho enzyme, NADPH resazurin-diaphorase fluorescence; inhibition, % at 20 µM; 0.78% of 350,000 active;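 active means inhibition reaching at least a set limit at 20 µM in the primary screen, cut at about 59% in these data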
MBD2 DNA inh: blocks human MBD2 binding to methylated DNA; inhibition, % at 4.4 µM; TR-FRET, MBD2 binding to methylated oligonucleotide; Q9UBB5; 0.31% of 370,000 active; in the data active means inhibition above about 13%
UHRF1 MBD2 ctr: UHRF1 methyl-DNA binding inhibition; Q96T88; UHRF1 binding to methylated oligo, TR-FRET; inhibition, % at 4.4 µM; 0.75% of 370,000 active; AID 687016; in the data active means inhibition above about 21%;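 further: UHRF1 SRA domain binding a hemimethylated CpG hairpin DNA probe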
Target sequence (Q96T88 whole entry, looked up, the tested form may be a part): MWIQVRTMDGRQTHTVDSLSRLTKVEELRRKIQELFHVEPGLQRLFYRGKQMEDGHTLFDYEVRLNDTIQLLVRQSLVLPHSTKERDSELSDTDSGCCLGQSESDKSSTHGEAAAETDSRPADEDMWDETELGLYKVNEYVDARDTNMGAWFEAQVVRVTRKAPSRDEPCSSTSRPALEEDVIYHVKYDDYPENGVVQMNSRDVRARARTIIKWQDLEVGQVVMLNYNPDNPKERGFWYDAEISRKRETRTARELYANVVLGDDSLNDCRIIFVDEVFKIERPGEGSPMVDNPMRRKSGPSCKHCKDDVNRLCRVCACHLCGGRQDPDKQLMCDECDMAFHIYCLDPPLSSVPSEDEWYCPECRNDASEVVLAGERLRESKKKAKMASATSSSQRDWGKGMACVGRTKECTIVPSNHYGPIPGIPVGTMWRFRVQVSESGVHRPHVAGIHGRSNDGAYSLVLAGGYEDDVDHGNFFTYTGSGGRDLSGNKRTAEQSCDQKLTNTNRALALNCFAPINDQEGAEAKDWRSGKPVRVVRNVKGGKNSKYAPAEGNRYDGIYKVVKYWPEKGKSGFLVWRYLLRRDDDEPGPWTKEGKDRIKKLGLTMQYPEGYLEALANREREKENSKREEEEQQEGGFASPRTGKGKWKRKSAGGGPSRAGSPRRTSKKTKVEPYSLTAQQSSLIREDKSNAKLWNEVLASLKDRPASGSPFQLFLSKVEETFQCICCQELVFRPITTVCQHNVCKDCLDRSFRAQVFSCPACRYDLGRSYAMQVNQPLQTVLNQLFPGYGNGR
PRMT1 inh: blocks human protein arginine methyltransferase 1 | recombinant PRMT1, activity-based probe fluorescence polarization | inhibition, % at 2.79 µM | 1.3% of 370,000 active | AID 652257;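 active means inhibition above about 21% made by adding two undisclosed values, limit read from the data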
PRMT1 confirm: PRMT1 (human) inhibition, FP confirmation | shares compounds with PRMT1 inh | 42% of 3,300 active | AID 687036 | inhibition, % at 2.79 µM | recombinant His-PRMT1, activity-based probe fluorescence polarization;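 active means mean inhibition across replicates above the hit cutoff derived for the earlier primary screen, cut at about 22% in these data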
Each line names hits and unclear results; the compound was inactive in the other large screens (follow-up assays come after a bar, where shown); ! = not confirmed by another sample. A selection: hits, their analogues and other compounds. The true share with any hit is near 3.3%.

O=P(NS(=O)(=O)c1ccc(Br)cc1)(Oc1ccccc1)Oc1ccccc1	none
Cc1ccc2[nH]c3c(c2c1)CN(C(=O)CN1C[C@H]2C[C@@H](C1)c1cccc(=O)n1C2)CC3	PRMT1 inh 49.7 | PRMT1 confirm inactive
CCOC(=O)c1cc(CC)sc1/N=C/C1C(=O)NC(=S)NC1=O	PRMT1 inh 41.1 | PRMT1 confirm inactive
Cn1c(O)c(C(c2ccccn2)c2c(O)n(C)c(=S)n(C)c2=O)c(=O)n(C)c1=S	PRMT1 inh 27.4 | PRMT1 confirm inactive
COc1ccc(C(=O)OCC2CN2c2cccc([N+](=O)[O-])c2)cc1 (centres undefined)	none (no result: M18AAP inhibitor, PfG6PD inh)
CN1C(=O)C(=Cc2ccccc2OCCOc2ccc([N+](=O)[O-])cc2)C(=O)N(C)C1=O	none
O=C1NC(=O)N(CCC2=CCCCC2)C(=O)/C1=C\c1cccs1	PRMT1 inh 30.6 | PRMT1 confirm inactive
C[C@H]1CNCCN1c1ccc(N2CC[C@@H](O)C2)c(C#N)c1	none (no result: M18AAP inhibitor, PfG6PD inh)
CCN(CC)c1ccc(N=Cc2c(O)n(-c3ccccc3C)c(=O)[nH]c2=O)cc1	PRMT1 inh 27.6 | PRMT1 confirm inactive
COc1ccc2[nH]cc(CCNCc3cccnc3)c2c1	none
O=C1NS(=O)c2cc([N+](=O)[O-])cc([N+](=O)[O-])c21 (centres undefined)	PRMT1 inh 37.8 | PRMT1 confirm 26.6
COc1ccc(CC2(CCc3ccncc3)C(=O)NC(=O)NC2=O)cc1OC	none
Fc1ccccc1CNCCc1ccc2c(c1)OCO2	none
O=C(Cc1ccccc1)Oc1ccccc1N1C(=O)CCC1=O	none
COc1ccc(/C=C2/C(=O)NC(=O)N(C3CCCCC3)C2=O)cc1CSc1ccccn1	PRMT1 inh 25.9 (no result: PfG6PD inh) | PRMT1 confirm inactive
COc1ccc(NC(=S)N2Cc3ccccc3-n3nncc3C2)c(OC)c1	none (no result: M18AAP inhibitor)
COC(=O)C1=C(c2c(C)noc2C)C[C@@H]2CC[C@H]1N2C(=O)NCc1ccco1	none (no result: M18AAP inhibitor)
COc1cccc(C(c2nnnn2Cc2ccccc2)N2CCC3(CC2)C(=O)NCN3c2ccccc2)c1OC (centres undefined)	none (no result: M18AAP inhibitor, PfG6PD inh)
S=P(N1CCCCCC1)(N1CC1)N1CC1	PRMT1 inh 30.5 (no result: M18AAP inhibitor) | PRMT1 confirm inactive
CCN1C(=O)C(=C/C=C/c2ccco2)C(=O)N(CC)C1=S	UHRF1 MBD2 ctr 30.4, PRMT1 inh 27.0 | PRMT1 confirm 33.8
CCC1(C)OC(c2ccccc2)=C/C(=C/C=C2C(=O)NC(=O)NC2=O)O1 (centres undefined)	none
O=C(CCCN1CCC2(CC1)C(=O)NCN2c1ccccc1)c1ccc(F)cc1	none
CCOC(=O)c1cc(CC)sc1/N=C/c1c(O)[nH]c(=S)[nH]c1=O	PRMT1 inh 81.5 | PRMT1 confirm inactive
COc1ccc2c(c1)C13CCCC[C@@H]1C(C2)N(C)CC3 (some centres undefined)	PRMT1 inh 135.9 (no result: M18AAP inhibitor) | PRMT1 confirm inactive
CC1=NNC(=O)C1Br (centres undefined)	PRMT1 inh 49.9 (no result: M18AAP inhibitor) | PRMT1 confirm 73.6
Cc1nn(C2CCOC(C)(C)C2)c2c1C(c1ccc(OC(C)C)cc1)SCC(=O)N2 (centres undefined)	PRMT1 inh 27.7 | PRMT1 confirm 40.7
COc1ccc(N2C(=O)NC(=O)/C(=C\c3ccc([N+](=O)[O-])s3)C2=O)cc1	PfG6PD inh 63.1, PRMT1 inh 39.4 | PRMT1 confirm 49.6
Nc1c2c(nc3ccccc13)CCN(Cc1ccccc1)C2	PRMT1 inh 44.3 | PRMT1 confirm inactive
CCOC(=O)C1CCCN(c2ccc([N+](=O)[O-])c3nonc23)C1 (centres undefined)	PRMT1 inh 122.3 | PRMT1 confirm 135.2
Cc1cccc(C)c1-n1nnnc1C(c1cccs1)N1CCC2(CC1)C(=O)NCN2c1ccccc1 (centres undefined)	none (no result: M18AAP inhibitor, PfG6PD inh)
O=C(CN1CCN(Cc2ccc(Cl)cc2)C1=O)N1CCC2(CC1)OCCO2	none
CN1CCN(C(=O)COc2ccc(N(C)S(=O)(=O)c3ccc(F)cc3)cc2)CC1	none
O=C1NC(=O)N(c2cccc(Cl)c2)C(=O)/C1=C\c1ccc(Sc2nc3ccccc3[nH]2)o1	PRMT1 inh 32.6 | PRMT1 confirm 42.5
CCOC(=O)CC(SP1(=S)OCC2(CCCCC2)CO1)C(=O)OCC (centres undefined)	PRMT1 inh 25.2 (no result: M18AAP inhibitor) | PRMT1 confirm inactive
Cc1ccc(-n2c(C)nc3cc(Cl)ccc3c2=O)nc1	none
CCOC(=O)c1c(/N=C/C2C(=O)NC(=O)NC2=O)sc2c1CCC2	none
Oc1ccc(C2=CCNCC2)cc1O	PRMT1 inh 25.1 (no result: M18AAP inhibitor) | PRMT1 confirm 28.5
COc1ccc2[nH]c(C)c(CCNCc3cccnc3)c2c1	PRMT1 inh 120.0 (no result: M18AAP inhibitor) | PRMT1 confirm inactive
CC1CCCN(c2ccc(C(=O)N3CCC4(CC3)OCCO4)cc2[N+](=O)[O-])C1 (centres undefined)	none
CCOc1ccccc1-n1c(O)c(C=Nc2ccc(N(CC)CC)cc2)c(=O)[nH]c1=O	none
CN1CCC2(CC1)C(C#N)=C(N)NC(S)=C2C#N	PRMT1 inh 30.6! | PRMT1 confirm inactive
CCCCn1c(NC(=O)c2ccco2)c(C(=O)OCC)c2nc3ccccc3nc21	PRMT1 inh 40.8 | PRMT1 confirm inactive
CN(CC=CCN(C)P(=S)(N1CC1)N1CC1)P(=S)(N1CC1)N1CC1	PRMT1 inh 51.5 (no result: M18AAP inhibitor) | PRMT1 confirm inactive
C1=C(c2ccccc2)CCNC1	none
Cn1cc(C(=O)OCC(=O)NC2CCCC2)c2ccccc21	none (no result: M18AAP inhibitor)
CCCCn1c(NS(=O)(=O)c2ccc(C)cc2)c(C(=O)OCC)c2nc3ccccc3nc21	none
COc1ccc(C2=NCC(=S)Nc3ccc(Cl)cc32)cc1Cl	PRMT1 inh 40.2 | PRMT1 confirm inactive
CN(C)c1nc(-c2ccccc2)[n+](C)s1	PRMT1 inh 34.0 | PRMT1 confirm 21.6
C1=C(c2c[nH]c3ccccc23)CCN(Cc2ccccc2)C1	none
CN1C(=O)C(=Cc2c(OCc3cnc(Cl)s3)ccc3ccccc23)C(=O)N(C)C1=O	PRMT1 inh 43.5 | PRMT1 confirm inactive
S=P(N1CCOCC1)(N1CC1)N1CC1	none (no result: M18AAP inhibitor)
Cn1c(O)c(C(c2ccncc2)c2c(O)n(C)c(=S)n(C)c2=O)c(=O)n(C)c1=S	PRMT1 inh 37.9 | PRMT1 confirm inactive
Cc1cc(N2CCNC[C@@H]2C)ccc1N1CC[C@@H](O)C1	PRMT1 inh 46.9 (no result: M18AAP inhibitor, PfG6PD inh) | PRMT1 confirm inactive
CN1CCN(c2ccc([N+](=O)[O-])c(SCCO)c2)CC1	none
CC(=O)c1ccc2c(c1)C1C(Cl)C(Sc3ccccc3[N+](=O)[O-])CC1C(C(=O)O)N2 (centres undefined)	PRMT1 inh 49.3 | PRMT1 confirm 22.6
COC(=O)C1=C(c2ccc(S(C)(=O)=O)cc2)C[C@@H]2CC[C@H]1N2C(=O)N1CCC(O)CC1	none (no result: M18AAP inhibitor)
CN1C(=O)C(=Cc2ccccc2OS(=O)(=O)c2ccccc2)C(=O)N(C)C1=O	PRMT1 inh 33.9 | PRMT1 confirm inactive
C=C1[C@H]2C[C@H]3[C@H]4N5C[C@]6(C)CCC[C@]47[C@H]([C@H]2O)[C@]3(C[C@]5(O)[C@H]67)[C@@H]1O	none (no result: M18AAP inhibitor)
